According to PubChem BioAssay (NCI):
Compounds without any hit were thinned out: in the full panel of roughly 83,000, 20% have a hit.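 Values shown are percent growth following 48 h exposure of cells in 96-well plates to a single concentration of compound; below 10 was considered active.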 The source made the active and inactive calls.

What follows are compounds tested on BT-549 breast (assay: NCI-60 one-dose screen, 48 h (100 = growth as untreated, 0 = no growth, -100 = all killed)). Settings: 10 µM unless noted.
Experimental: Growth inhibition of the BT-549 human tumor cell line is measured as a screen for anti-cancer activity. Cells are grown in 96 well plates and exposed to the test compound for 48 hours. Compounds are tested at a single concentration, which is 10^-5 M for most compounds. The reported endpoint is percent growth (GI% or GIPRCNT), where numbers from 0 - 100% represent growth inhibition, and numbers from -100% - 0 represent cell death. For example, a value of 40 represents 60% growth inhibition. A value of 0 means no net growth occurred over the course of the experiment. A value of -40 indicates 40% of cells at the beginning of the experiment died by the end of the experiment. A value of -100 means all cells are dead at the end of the experiment.
NCI-60 Human Tumor Cell Lines Screen was performed using the standard one-dose NCI protocol, which is described in more detail at https://dtp.cancer.gov/discovery_development/nci-60/default.htm.
Compounds with GIPRCNT values below 10 were considered active. Activity score was based on GIPRCNT using the following formula: […]
Score is 0 for GIPRCNT values of 100 or above, 50 for GIPRCNT values of 0, and 100 for GIPRCNT values of -100.

| SMILES | growth |
| --- | --- |
| Cc1cc(SCc2ccc(Cl)cc2Cl)nc(SCc2ccc(Cl)cc2Cl)n1 | 106% (inactive) |
| O=C(/C=C/c1ccco1)c1cccc(Nc2nc(Nc3ccccc3)nc(Nc3ccccc3)n2)c1 | 116% (inactive) |
| O=C1C(Cl)=C(Nc2ccccc2)C(=O)C(Cl)=C1Nc1ccccc1 | 112% (inactive) |
| COc1ccc(-c2nn(-c3ccc(NC(=O)c4ccc(Cl)c(C(F)(F)F)c4)cc3)cc2-c2ccncc2)cc1Cl | 40.5% (inactive) |
| COc1cc2nc(C(=O)N3CCCCC3)cc(Nc3ccccc3)c2cc1OC | 102% (inactive) |
| O=C(NCCNc1nccc(-c2c(-c3cccc(O)c3)nc3sccn23)n1)c1ccccc1O | 45.7% (inactive) |
| O=C(Nc1ccc(-n2cc(-c3ccncc3)c(-c3ccc(O)c(Cl)c3)n2)cc1)c1cc(C(F)(F)F)cc(C(F)(F)F)c1 | 53.3% (inactive) |
| CN1C(=O)C2(SCC(C(=O)NCC(=O)OC(C)(C)C)N2C(=O)C2CCCCC2)c2ccccc21 (stereo not given) | 109% (inactive) |
| CCC1S/C(=N\N=C(/C)c2cc3ccccc3o2)N(c2ccccc2)C1=O (stereo not given) | 234% (inactive) |
| Nn1c(CN2CCN(c3cc4c(cc3F)c(=O)c(C(=O)O)cn4C3CC3)CC2)n[nH]c1=S | 112% (inactive) |
| CCN(CC)CCNC(=O)c1c(C)[nH]c(/C=C2\C(=O)Nc3cc(NC(=O)NC(=O)c4ccc(OC)cc4F)ccc32)c1C | 104% (inactive) |
| CC[C@@]1(O)C(=O)OCc2c1cc1n(c2=O)Cc2c-1nc1ccccc1c2/C=N/OC(C)(C)C | -7.82% (active) |
| Clc1ccc2c(c1)nnn1c3ncccc3c(Br)c21 | 72.1% (inactive) |
| c1ccc2nc(Cn3cc[n+](Cc4ccc5ccccc5n4)c3)ccc2c1 | 33.7% (inactive) |
| Nc1ccc(S(=O)(=O)Nc2cc(I)cc(I)c2)cc1 | 118% (inactive) |
| COc1ccc(-c2ccc(NC(=O)Nc3ccc(Cl)c(C(F)(F)F)c3)c(C)n2)cc1 | 66.2% (inactive) |
| C=CCn1c(SCC(=O)Nc2ccc(C(=O)/C=C/c3cc(OC)c(OC)c(OC)c3)cc2)nnc1-c1ccc(OC)cc1 | -23.8% (active) |
| CN1CCN(Cn2nc(-c3cc(F)c(Cl)cc3Cl)n(/N=C/c3ccc(N(C)C)cc3)c2=S)CC1 | 67.1% (inactive) |
| CCCCOc1nc2ccc(Cl)cc2cc1/C=C/C(=O)/C=C/c1ccc(Cl)cc1 | 36.3% (inactive) |
| CN1CCN(Cn2nc(-c3cc(Cl)cc(Cl)c3Cl)n(/N=C/c3ccc(Cl)cc3)c2=S)CC1 | 102% (inactive) |

| SMILES | growth |
| --- | --- |
| O=C1COc2ccccc2C(=O)N1CCCCN1CCCCC1 | 78.7% (inactive) |
| COc1ccc(Cn2cc(COc3ccc4c5ccnc(C)c5n(CCCc5ccccc5)c4c3)nn2)cc1 | 67.5% (inactive) |
| O=C(/C=C/c1ccccc1)Oc1ccc(/C=C/c2cc(OC(=O)/C=C/c3ccccc3)cc(OC(=O)/C=C/c3ccccc3)c2)cc1 | 102% (inactive) |
| CC1=C[S+](c2ccccc2)c2cccc3cc4ccccc4c1c23 (stereo not given) | -10.9% (active) |
| OC[C@@H](O)C(O[C@@H]1O[C@H](CO)[C@H](O)[C@H](O)[C@H]1O)[C@H](O)[C@@H](O)CO (stereo not given in full) | 107% (inactive) |
| CCCCCCCCCCCCCCCC(=O)NS(=O)(=O)OC[C@H]1O[C@@H](n2cnc3c(N)ncnc32)[C@H](O)[C@@H]1O | -65.2% (active) |
| CCn1c(SCC(=O)c2ccc(Br)cc2)nnc1-c1cc2c([nH]c3ccccc32)c(-c2cccc(O)c2)n1 | 71.9% (inactive) |
| CCCN1C(=O)CSC1=Nc1ccc2cc3ccc(N=C4SCC(=O)N4CCC)cc3nc2c1 | 41.7% (inactive) |
| O=C(COc1ccc(Cl)cc1Cl)N1N=C(c2ccc(Cl)cc2Cl)CC1(O)c1cc(F)c(Cl)cc1Cl (stereo not given) | 111% (inactive) |
| NC(=S)NNC1CCCCC1 | 88.4% (inactive) |
| COC(=O)c1ccc(NC(N)=NCC(C)(C)COc2ccc(C(F)(F)F)cc2)nc1 | 66.5% (inactive) |
| CCNC(=O)Oc1ccc(/C(=C(/CC)Cc2ccccc2)c2ccc(OCCN3CCOCC3)cc2)cc1 | 69.9% (inactive) |
| Cc1ccc(-c2cn3cc([N+](=O)[O-])ccc3n2)cc1 | 53.9% (inactive) |
| CN(C)CCS(=O)(=O)Nc1cc(-c2ccc3ncnc(Nc4ccc(F)c(Cl)c4)c3c2)cnc1Cl | -17.9% (active) |
| O=C1c2ccccc2C(=O)c2c(NCCN=Cc3c(O)ccc4ccccc34)cccc21 | 106% (inactive) |
| O=C(Nc1ccc(-n2ccc3c(NC(=O)c4ccccc4)nccc32)cc1)c1ccc(Cl)c(C(F)(F)F)c1 | 37.6% (inactive) |
| C/C(=N\N=C1/SCC(=O)N1c1ccccc1)c1ccco1 | 127% (inactive) |
| CC(=O)Oc1ccc(C(OC(C)=O)OC(C)=O)cc1 | 94.2% (inactive) |
| COc1ccc(Cl)cc1NC(=O)c1cc2c(n1C)-c1nc(NC(=O)C(C)C)sc1CC2 | 53% (inactive) |
| CCN(CC)c1ccc(C2CC(c3cc(OC)c(OC)c(OC)c3)=NN2)cc1 (stereo not given) | -2.69% (active) |
